Screening data deposited in PubChem BioAssay by Broad Institute.
Rows were chosen to be rich in hits. Some 6.8% of all compounds tested hit in one or more screens of this group.
T cruzi growth-1 – T. cruzi proliferation inhibition | AID 624255 | T. cruzi beta-gal in NIH3T3, GalScreen luminescence, 90 h | inhibition, % at 8.34 µM | 5.9% of 77,000 active;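 active means mean inhibition above about 93%, with at least 55% of replicates each passing it, limit read from the data, passing the limit was not always enough; inconclusive means only one of those two conditions holds; inactive means neither condition holds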
Pf Dd2 growth – inhibitors of Plasmodium falciparum Dd2 growth. P. falciparum Dd2 growth, SYBR Green, 72 h; hits give low values. activity change, % at 10 µM. 2.3% of 94,000 active; in the data active means activity change below about -80%; inconclusive means no clear call, values can overlap the other calls
C diff growth – inhibitors of Clostridium difficile growth | growth activity, negative = inhibition, % at 16 µg/mL (by protocol) | 0.25% of 86,000 active | AID 1259249 | Clostridium difficile clinical isolate growth, OD600, 24 h; hits give low values;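 active means mean growth activity at or below -80% and every replicate also at or below -80%; inconclusive means mean at or below -80% but some replicate above -80%; inactive means mean growth activity above -80%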;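 further: 0% = DMSO wells and -100% = levofloxacin 16 µg/mL wells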
T cruzi growth-2 – inhibitors of T. cruzi proliferation; T. cruzi beta-gal in NIH3T3, GalScreen luminescence, 90 h; shares compounds with T cruzi growth-1; AID 651739; 72% of 5,600 active; inhibition, % at 8.35 µM;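 active means mean replicate inhibition above about 95% and at least 55% of replicates individually reaching it, limit read from the data; inconclusive means only one of the two criteria is met; inactive means neither criterion is met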
T cruzi growth-3 – blocks T. cruzi growth in NIH3T3 host cells. 21% of 5,600 active. inhibition, % at 2.09 µM. T. cruzi beta-gal in NIH3T3, GalScreen luminescence, 90 h. shares compounds with T cruzi growth-1. AID 651740;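 active means mean inhibition above about 95%, with at least 55% of replicates also reaching it, limit read from the data; inconclusive means meets just one of the two conditions; inactive means meets neither condition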;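 further: plate controls were neutral control median for no effect and positive control median for full effect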
3T3 cytotox – NIH/3T3 (mouse) viability loss; shares compounds with T cruzi growth-1; NIH/3T3 viability, CellTiter-Glo ATP luminescence, 90 h; cytotoxicity (signal decrease), % at 8.35 µM; 14% of 5,600 active; AID 651742;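 active means mean signal decrease across replicates above about 35% based on untreated-well scatter, with enough replicates individually passing, limit read from the data; inconclusive means no rule stated though some were filed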;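 further: 0% = median of neutral control wells and 100% = median of positive control wells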
3T3 cytotox 2 – NIH/3T3 (mouse) viability loss. AID 651744. shares compounds with T cruzi growth-1. 56% of 5,600 active. inhibition, % at 24.9 µM. NIH/3T3 viability, CellTiter-Glo ATP luminescence, 90 h;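 active means mean loss of cell viability signal at or above a set limit, and enough replicates individually reaching it; inconclusive means meets only the mean limit or only the replicate share; inactive means meets neither condition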;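 further: 0% = median of neutral control wells and 100% = median of positive control wells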
Numbers without * were called inactive; ? = inconclusive; . = no result given.

SMILES | T cruzi growth-1 | Pf Dd2 growth | C diff growth | T cruzi growth-2 | T cruzi growth-3 | 3T3 cytotox | 3T3 cytotox 2
CC(C)NC(=O)N(C)C[C@@H]1Oc2ncc(C#Cc3ccccc3F)cc2C(=O)N([C@H](C)CO)C[C@@H]1C | 86 | -53 | -12 | . | . | . | .
Cc1ccc(-c2cnc3c(c2)C(=O)N([C@H](C)CO)C[C@@H](C)[C@@H](CN(C)Cc2ccccc2F)O3)cc1 | 71 | -6 | 0 | . | . | . | .
CN(C)CC(=O)N1[C@H](CO)[C@H](c2ccc(C#CC3CCCC3)cc2)[C@@H]1C#N | 96* | -41 | 6 | 101* | 107* | 12 | 9
C[C@@H]1CN([C@H](C)CO)C(=O)c2cc(N(C)C)ccc2O[C@@H](C)CCCCO[C@H]1CN(C)Cc1ccc(C(F)(F)F)cc1 | 120* | -23 | 22 | 99* | 113* | 7 | 106*
C[C@@H]1CN([C@H](C)CO)S(=O)(=O)c2ccc(C#C[C@@H](C)O)cc2O[C@@H]1CN(C)C(=O)c1ccccc1 | 8 | 15 | 0 | . | . | . | .
Cc1ccc(S(=O)(=O)N(C)C[C@H]2Oc3ncc(C#CCC(C)C)cc3C(=O)N([C@@H](C)CO)C[C@@H]2C)cc1 | 124* | -47 | -5 | 110* | 74 | -5 | 93*
CCCN1C[C@@H](C)[C@H](OC)CN(C)C(=O)c2ccc(NC(=O)c3cccc(F)c3)cc2OC[C@@H]1C | 39 | -34 | . | . | . | . | .
COc1ccccc1-c1ccc2c(c1)O[C@H](CN(C)S(=O)(=O)c1ccc(F)cc1)[C@H](C)CN([C@@H](C)CO)S2(=O)=O | 99* | -47 | 4 | 95* | 85 | 21 | 47*
C[C@H](CO)N1C[C@H](C)[C@H](CN(C)C(=O)Nc2ccc(F)cc2)Oc2ncc(C#Cc3cccc(F)c3)cc2C1=O | ? | -8 | 59 | 90 | 68 | 75* | 105*
C[C@@H]1CN([C@@H](C)CO)S(=O)(=O)c2ccc(-c3ccc(F)cc3)cc2O[C@H]1CN(C)C(=O)C1CCC1 | 85 | -54 | . | . | . | . | .
CN(C)C(=O)c1cccc(-c2ccc([C@H]3[C@H]4CN(C(=O)C5CCCC5)CCCCN4[C@H]3CO)cc2)c1 | 4 | 35 | -8 | . | . | . | .
N#C[C@@H]1[C@H](c2ccc(C#Cc3ccccc3F)cc2)[C@@H](CO)N1C(=O)C1CC1 | 99* | -7 | -3 | 99* | 43 | 6 | 43*
C[C@H](CO)N1C[C@H](C)[C@@H](CN(C)C(=O)NC2CCCCC2)Oc2ccc(NC(=O)Nc3ccc(F)cc3)cc2C1=O | -14 | -3 | -10 | . | . | . | .
COc1ccc(CN(C)C[C@H]2OCCCC[C@H](C)Oc3ccc(NS(=O)(=O)c4ccc(Cl)cc4)cc3C(=O)N([C@H](C)CO)C[C@@H]2C)cc1 | 89 | -38 | -1 | . | . | . | .
COc1cccc(C#Cc2ccc3c(c2)[C@@H]2[C@@H](CCN2S(=O)(=O)c2ccccc2)[C@H](CO)N3)c1 | . | -56 | 16 | . | . | . | .
O=C(C[C@H]1CC[C@@H](NC(=O)c2ccccc2)[C@H](CO)O1)NCCc1ccncc1 | . | . | 0 | . | . | . | .
COc1ccc(NC(=O)N2CCCCN3[C@H](CO)[C@@H](c4ccc(C#CCC(C)C)cc4)[C@H]3C2)cc1 | 122* | -68 | 51 | 88 | 101* | 117* | 106*
COc1cccc(NC(=O)Nc2ccc3c(c2)C(=O)N(C)[C@H]2CC[C@H](CC(=O)O)O[C@@H]2CO3)c1 | 73 | -4 | 2 | . | . | . | .
CCCC#Cc1ccc([C@@H]2[C@@H](C#N)N(C(=O)C3CC3)[C@@H]2CO)cc1 | 77 | 25 | -9 | . | . | . | .
CCCNC(=O)N1[C@H](CO)[C@H](c2ccccc2)[C@H]1CNC(C)=O | -21 | 12 | 9 | . | . | . | .
Cc1ccc(S(=O)(=O)Nc2ccc3c(c2)C(=O)N([C@@H](C)CO)C[C@H](C)[C@@H](CN(C)C(=O)NC2CCCCC2)OCCCC[C@@H](C)O3)cc1 | 49 | -70 | -1 | . | . | . | .
CO[C@H]1CN(C)C(=O)c2ccc(NS(=O)(=O)c3ccccc3C)cc2OC[C@@H](C)NC[C@H]1C | -16 | 27 | . | . | . | . | .
CC(C)NC(=O)Nc1cccc2c1O[C@@H](CN(C)C(=O)Nc1ccc3c(c1)OCO3)[C@@H](C)CN([C@H](C)CO)C2=O | 32 | -9 | . | . | . | . | .
C[C@H](O)C#Cc1ccc2c(c1)O[C@@H](CN(C)C(=O)Nc1ccccc1)[C@@H](C)CN([C@H](C)CO)S2(=O)=O | 64 | -37 | 5 | . | . | . | .
C[C@@H]1CN([C@@H](C)CO)C(=O)Cc2cc(NC(=O)Nc3ccc4c(c3)OCO4)ccc2O[C@@H]1CN(C)Cc1ccc(Oc2ccccc2)cc1 | 4 | -5 | 6 | . | . | . | .
SMILES | T cruzi growth-1 | Pf Dd2 growth | C diff growth | T cruzi growth-2 | T cruzi growth-3 | 3T3 cytotox | 3T3 cytotox 2
Cc1ccc(S(=O)(=O)N(C)C[C@H]2Oc3c(NC(=O)c4nc5ccccc5s4)cccc3C(=O)N([C@@H](C)CO)C[C@@H]2C)cc1 | 115* | -66 | -2 | ? | 93 | 10 | 44*
CCS(=O)(=O)N1CCC2(CC1)CN(C(=O)c1cccc(F)c1)[C@H](CO)c1c2c2ccc(OC)cc2n1C | . | -24 | 10 | . | . | . | .
C[C@@H]1CN([C@@H](C)CO)C(=O)Cc2cc(NC(=O)CCN3CCOCC3)ccc2O[C@@H]1CN(C)Cc1ccc(C(F)(F)F)cc1 | 12 | -33 | -17 | . | . | . | .
CCCNC(=O)[C@H]1[C@H](CO)[C@H]2Cn3c(ccc(/C=C/c4ccccc4)c3=O)[C@@H]1N2C(=O)c1ccccc1 | -11 | -6 | 3 | . | . | . | .
COc1ccc(S(=O)(=O)N(C)C[C@@H]2OCCCC[C@H](C)Oc3ccc(N(C)C)cc3C(=O)N([C@H](C)CO)C[C@@H]2C)cc1 | 56 | -80 | 3 | . | . | . | .
COc1cccc(-c2ccc3c(c2)O[C@H](CN(C)C(=O)C2CCC2)[C@H](C)CN([C@H](C)CO)S3(=O)=O)c1 | 69 | -14 | 1 | . | . | . | .
COc1ccc(NC(=O)N2CCCCN3[C@H](C2)[C@H](c2ccc(C#Cc4ccccc4)cc2)[C@@H]3CO)cc1 | 99* | -2 | 36 | 109* | 57 | 27 | 56*
COc1ccc(NC(=O)N(C)C[C@H]2Oc3ccc(NC(=O)Cc4cn(C)c5ccccc45)cc3C(=O)N([C@H](C)CO)C[C@H]2C)cc1 | -10 | -6 | -4 | . | . | . | .
O=C(C[C@H]1CC[C@@H](NS(=O)(=O)c2ccccc2)[C@H](CO)O1)NCc1ccccc1F | -24 | 5 | -6 | . | . | . | .
CN(C)c1ccc2c(c1)[C@@H]1C[C@H](CC(=O)NCc3ccc(Oc4ccccc4)cc3)O[C@H](CO)[C@@H]1O2 | 122* | -54 | -3 | 43 | 12 | -1 | ?
Cc1noc(C)c1C(=O)N(C)C[C@@H]1OCc2ccccc2-c2c(n(C)c3ccccc23)C(=O)N([C@@H](C)CO)C[C@@H]1C | 26 | -7 | 2 | . | . | . | .
C[C@H](CO)N1C[C@H](C)[C@H](CN(C)S(=O)(=O)c2ccccc2)Oc2ccc(NC(=O)C3CC3)cc2CC1=O | 6 | -32 | -3 | . | . | . | .
